Experimental data: PubChem BioAssay (NCI)
About 83,000 compounds went through this panel and 20% of them were active in at least one assay; those are over-represented in the sample as a whole.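 Treatment: one concentration, 48 hours, 96-well format. Scoring: percent growth, with anything below 10 considered active.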 Activity calls are given as the source filed them.

Columns and labels:
Assay in all cases: NCI-60 one-dose screen, 48 h (100 = growth as untreated, 0 = no growth, -100 = all killed)
Conditions in all cases: 10 µM unless noted
[1] = system: HCT-15 colon
[2] = system: HT29 colon
[3] = system: SNB-75 CNS
[4] = system: U251 CNS
[5] = system: PC-3 prostate
[6] = system: SK-MEL-5 melanoma
[7] = system: UACC-62 melanoma
[8] = system: LOX IMVI melanoma
[9] = system: SK-MEL-28 melanoma
[10] = system: SK-MEL-2 melanoma
[11] = system: EKVX NSCLC
[12] = system: SN12C renal
[13] = system: UO-31 renal
[14] = system: TK-10 renal
[15] = system: CAKI-1 renal
[16] = system: A498 renal
[17] = system: CCRF-CEM leukemia
[18] = system: MOLT-4 leukemia
[19] = system: ACHN renal

Measured: growth

COc1ccc2c(c1)c(-c1nc(-c3ccc4ccccc4c3)cs1)cn2C
inactive: [1] 73% | [2] 51.3% | [3] 109% | [4] 91% | [5] 87.1% | [6] 94.5% | [7] 91.3% | [8] 86% | [9] 89.6% | [10] 108% | [11] 85.8% | [12] 93.6% | [13] 70.6% | [14] 102% | [15] 83.6% | [16] 86.8% | [17] 88.7% | [18] 84%

COc1cc(OC)c2c(=O)c3c(CC=C(C)C)cc(OC)c(O)c3oc2c1
inactive: [1] 59.8% | [2] 95.4% | [3] 60% | [4] 85.1% | [5] 99.2% | [6] 76.4% | [7] 75.2% | [8] 82% | [9] 88.4% | [10] 91.4% | [11] 89.6% | [12] 96% | [13] 72% | [14] 82.9% | [15] 75.3% | [16] 67.7% | [17] 76.9% | [18] 66.4%

COC12C=C/C(=C(/C(=O)OCc3cncnc3)C(=O)CCCCCCCCC3(OC)C=C/C(=C(/C(=O)OCc4cncnc4)C(=O)CCCCCCCC1)O3)O2
active: [1] -49.1% | [2] 1.94% | [4] -36.5% | [5] -55.1% | [6] -79.9% | [7] -56.9% | [8] -61.8% | [9] -45% | [10] -13.1% | [11] -20.5% | [12] -34.7% | [13] -73.6% | [14] -23.6% | [19] -93.7% | [15] -43.5% | [16] -94.1% | [17] -18.2% | [18] -13.4%
inactive: [3] 22.4%

Oc1nc(NCc2ccccc2)sc1/C=C1\C=Nc2ncccc21
inactive: [1] 67.4% | [2] 57.9% | [3] 37.3% | [4] 51.1% | [5] 71.3% | [6] 70% | [7] 69.7% | [8] 52.1% | [9] 69.2% | [10] 72.9% | [11] 73.7% | [12] 72.8% | [13] 84.8% | [14] 64.4% | [19] 29.2% | [15] 74.6% | [16] 63.4% | [17] 49.6% | [18] 52.4%

O=C(Cn1nc(-c2cccc3ccccc23)ccc1=O)NCc1cccc(Cl)c1
active: [6] 5.82% [50 µM]
inactive: [1] 28.9% [50 µM] | [2] 43% [50 µM] | [3] 74.3% [50 µM] | [4] 35% [50 µM] | [5] 19.6% [50 µM] | [7] 35.2% [50 µM] | [8] 28.6% [50 µM] | [9] 56% [50 µM] | [10] 59.2% [50 µM] | [11] 21% [50 µM] | [12] 46.4% [50 µM] | [13] 15.3% [50 µM] | [14] 40.7% [50 µM] | [19] 28.9% [50 µM] | [15] 40.2% [50 µM] | [16] 26.8% [50 µM] | [18] 20.5% [50 µM]

C1CCC(N2CN3c4nonc4N4CN(C5CCCCC5)CN5c6nonc6N(C2)C3C45)CC1 (centres undefined)
inactive: [1] 84.5% | [2] 105% | [3] 88.7% | [4] 93.3% | [5] 87.9% | [6] 93.5% | [7] 88.7% | [8] 98.9% | [9] 101% | [10] 102% | [11] 82.4% | [12] 92.4% | [13] 71.9% | [14] 102% | [19] 103% | [15] 84.9% | [16] 92.9% | [17] 51% | [18] 91.8%

CCOC(=O)c1c(C)nc2ccccc2c1/C=C/c1ccc(F)cc1
inactive: [1] 68.1% | [2] 75.5% | [3] 86.5% | [4] 75.5% | [5] 67.3% | [6] 16.7% | [7] 49.7% | [8] 74.1% | [9] 101% | [10] 75.2% | [11] 60.3% | [12] 77.1% | [13] 62.8% | [14] 82.3% | [19] 75.5% | [15] 67.7% | [16] 75.4% | [17] 67.8% | [18] 42.8%

COC(=O)[C@@]1(C)CC[C@]2(C)CC[C@]3(C)C4=CC=C5C(=CC(=O)C(O)=C5C)[C@]4(C)[C@@H](O)C[C@@]3(C)[C@@H]2C1
inactive: [2] 31.1% | [3] 70.5% | [5] 29.1% | [6] 60.7% | [7] 29.6% | [10] 43.5% | [11] 51% | [14] 18.4% | [16] 101%
active: [1] 1.43% | [4] -10.1% | [8] -56.3% | [9] -17.8% | [12] 9.92% | [13] -56.6% | [19] -49.9% | [15] 9.58% | [17] -2.39% | [18] -20%

CCOC(=O)c1ccc[nH]1
inactive: [1] 93.9% | [2] 106% | [3] 84.2% | [4] 96.6% | [6] 98.4% | [7] 103% | [8] 94.1% | [9] 115% | [10] 99.3% | [11] 97.1% | [12] 105% | [13] 91.8% | [14] 98.3% | [19] 90.4% | [15] 74.3% | [16] 101% | [17] 92.1% | [18] 102%

COC1/C=C/OC2(C)Oc3c(C)c(O)c4c(O)c(c(/C=N/N(c5ccccc5)c5ccccc5)c(O)c4c3C2=O)NC(=O)C(C)=C/C=C/C(C)C(O)C(C)C(O)C(C)C(OC(C)=O)C1C (centres undefined)
inactive: [1] 41.4% | [2] 45.5% | [3] 66.9% | [4] 41.8% | [5] 38.7% | [7] 48.3% | [8] 47.4% | [9] 39.1% | [10] 82.2% | [11] 67% | [12] 70.9% | [13] 65.8% | [14] 55.8% | [15] 66.8% | [16] 91.3% | [17] 21.7% | [18] 35.1%
active: [6] -98.8%

COc1cc2c3c(c4c5ccccc5[nH]c4c2c(OC)c1OC)C(=O)N(CCN1CCCCC1)C3=O
active: [1] -87.2% | [2] -39.6% | [4] -60.3% | [8] -92% | [14] -76.6% | [19] -40.4% | [15] -49% | [17] 3.38%
inactive: [3] 63.5% | [5] 31.3% | [6] 31.7% | [7] 48.4% | [9] 52.2% | [10] 49.4% | [11] 35.1% | [12] 12.6% | [13] 16.1% | [16] 42.4% | [18] 12.9%
